Laboratory results as given in PubChem BioAssay AID1159580 (chemical genetic matrix, 2015).
Hit rate of the full screen: of about 5,500 compounds, about 2,000 (36%) were called active. About 18% were inconclusive and are not listed. Rule as the data show it: active = normalized growth mostly below about 0.91 (no sharp cut-off); inconclusive = no clear call, values can overlap the other calls; inactive = mostly above about 0.92. The list shows a part of the results.

Assay: chemical genetic growth profiling, strain panel (AID 1159580);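 also: tested at 20 µM; growth read once vehicle control cultures reached saturation at 30 °C; 1 = growth at the plate median or of vehicle wells; lower values mean less growth of the strain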
Details: growth OD

Measured: normalized growth

COC(=O)C(N)CS (configuration not stated)
inactive: S. cerevisiae deletion strains, locus YJR075W, strain HOC1, active compounds read low 0.977 | S. cerevisiae deletion strains, locus YKL009W, strain mrt4, active compounds read low 1.02 | S. cerevisiae deletion strains, locus YKL068W, active compounds read low 0.99 | S. cerevisiae deletion strains, locus YKL085W, strain MDH1 (second series), active compounds read low 0.992 | S. cerevisiae deletion strains, locus YKL085W, strain MDH1, active compounds read low 0.992 | S. cerevisiae deletion strains, locus YKL160W, strain elf1, active compounds read low 1.02 | S. cerevisiae deletion strains, locus YKL190W, strain CNB1, active compounds read low 0.998 | S. cerevisiae deletion strains, locus YKR001C, strain vps1, active compounds read low 0.924 | S. cerevisiae deletion strains, locus YKR026C, strain gcn3, active compounds read low 0.985 | S. cerevisiae deletion strains, locus YKR091W, strain srl3, active compounds read low 0.99 | S. cerevisiae deletion strains, locus YLL001W, strain dnm1, active compounds read low 0.948 | S. cerevisiae deletion strains, locus YLL026W, active compounds read low 0.978 | S. cerevisiae deletion strains, locus YLL041C, strain sdh2, active compounds read low 0.985 | S. cerevisiae deletion strains, locus YLR027C, strain aat2, active compounds read low 0.988 | S. cerevisiae deletion strains, locus YLR039C, strain RIC1, active compounds read low 0.897 | S. cerevisiae deletion strains, locus YLR058C, strain SHM2, active compounds read low 0.99 | S. cerevisiae deletion strains, locus YLR102C, strain apc9, active compounds read low 0.98 | S. cerevisiae deletion strains, locus YLR113W, strain HOG1, active compounds read low 0.972 | S. cerevisiae deletion strains, locus YLR221C, strain rsa3, active compounds read low 0.961 | S. cerevisiae deletion strains, locus YLR258W, strain gsy2, active compounds read low 1 | S. cerevisiae deletion strains, locus YLR262C, strain YPT6 (second series), active compounds read low 0.926 | S. cerevisiae deletion strains, locus YLR262C, strain YPT6, active compounds read low 0.943 | S. cerevisiae deletion strains, locus YLR320W, strain mms22, active compounds read low 0.92 | S. cerevisiae deletion strains, locus YLR330W, strain CHS5, active compounds read low 0.993 | S. cerevisiae deletion strains, locus YLR342W, strain FKS1 (second series), active compounds read low 0.938 | S. cerevisiae deletion strains, locus YLR342W, strain FKS1, active compounds read low 0.984 | S. cerevisiae deletion strains, locus YLR357W, strain rsc2, active compounds read low 0.947 | S. cerevisiae deletion strains, locus YLR370C, strain arc18, active compounds read low 0.996 | S. cerevisiae deletion strains, locus YLR371W, strain rom2, active compounds read low 0.967 | S. cerevisiae deletion strains, locus YLR384C, strain iki3, active compounds read low 0.992 | S. cerevisiae deletion strains, locus YLR418C, strain cdc73, active compounds read low 0.888 | S. cerevisiae deletion strains, locus YML016C, strain PPZ1, active compounds read low 0.989 | S. cerevisiae deletion strains, locus YML032C, strain rad52, active compounds read low 0.962 | S. cerevisiae deletion strains, locus YML120C, strain ndi1, active compounds read low 0.949 | S. cerevisiae deletion strains, locus YML124C, strain tub3, active compounds read low 0.985 | S. cerevisiae deletion strains, locus YMR058W, strain fet3, active compounds read low 0.963 | S. cerevisiae deletion strains, locus YMR078C, strain ctf18, active compounds read low 0.968 | S. cerevisiae deletion strains, locus YMR125W, strain sto1, active compounds read low 1.01 | S. cerevisiae deletion strains, locus YMR129W, active compounds read low 1 | S. cerevisiae deletion strains, locus YMR205C, strain PFK2, active compounds read low 0.957 | S. cerevisiae deletion strains, locus YMR223W, strain ubp8, active compounds read low 0.965 | S. cerevisiae deletion strains, locus YMR231W, strain pep5, active compounds read low 0.981 | S. cerevisiae deletion strains, locus YMR263W, strain SAP30, active compounds read low 0.984 | S. cerevisiae deletion strains, locus YMR307W, strain GAS1, active compounds read low 1 | S. cerevisiae deletion strains, locus YNL067W, strain RPL9B, active compounds read low 0.968 | S. cerevisiae deletion strains, locus YNL071W, strain lat1, active compounds read low 0.968 | S. cerevisiae deletion strains, locus YNL128W, strain TEP1, active compounds read low 0.983 | S. cerevisiae deletion strains, locus YNL153C, strain GIM3, active compounds read low 0.991 | S. cerevisiae deletion strains, locus YNL183C, strain NPR1, active compounds read low 1 | S. cerevisiae deletion strains, locus YNL209W, strain ssb2, active compounds read low 1.01 | S. cerevisiae deletion strains, locus YNL233W, strain BNI4, active compounds read low 0.955 | S. cerevisiae deletion strains, locus YNL248C, strain rpa49, active compounds read low 0.984 | S. cerevisiae deletion strains, locus YNL250W, strain rad50, active compounds read low 0.98 | S. cerevisiae deletion strains, locus YNL271C, strain bni1, active compounds read low 0.98 | S. cerevisiae deletion strains, locus YNL298W, strain CLA4, active compounds read low 0.991 | S. cerevisiae deletion strains, locus YNL322C, strain KRE1 (second series), active compounds read low 1 | S. cerevisiae deletion strains, locus YNL322C, strain KRE1, active compounds read low 1 | S. cerevisiae deletion strains, locus YNR049C, strain mso1, active compounds read low 0.986 | S. cerevisiae deletion strains, locus YNR052C, strain pop2, active compounds read low 0.973 | S. cerevisiae deletion strains, locus YOL006C, strain TOP1, active compounds read low 0.896 | S. cerevisiae deletion strains, locus YOL012C, strain htz1 1.21 | S. cerevisiae deletion strains, locus YOL147C, strain pex11, active compounds read low 0.984 | S. cerevisiae deletion strains, locus YOR001W, strain rrp6, active compounds read low 0.929 | S. cerevisiae deletion strains, locus YOR061W, strain CKA2, active compounds read low 0.989 | S. cerevisiae deletion strains, locus YOR069W, strain VPS5, active compounds read low 0.991 | S. cerevisiae deletion strains, locus YOR070C, strain gyp1, active compounds read low 0.999 | S. cerevisiae deletion strains, locus YOR080W, strain dia2, active compounds read low 0.979 | S. cerevisiae deletion strains, locus YOR083W, strain WHI5, active compounds read low 0.988 | S. cerevisiae deletion strains, locus YOR106W, strain vam3, active compounds read low 0.949 | S. cerevisiae deletion strains, locus YOR136W, strain idh2, active compounds read low 0.978 | S. cerevisiae deletion strains, locus YOR144C, strain elg1, active compounds read low 0.979 | S. cerevisiae deletion strains, locus YOR184W, strain ser1, active compounds read low 0.911 | S. cerevisiae deletion strains, locus YOR231W, strain MKK1, active compounds read low 1 | S. cerevisiae deletion strains, locus YOR265W, strain rbl2, active compounds read low 0.992 | S. cerevisiae deletion strains, locus YOR270C, strain vph1, active compounds read low 0.805 | S. cerevisiae deletion strains, locus YOR290C, strain snf2, active compounds read low 1.02 | S. cerevisiae deletion strains, locus YOR316C, strain cot1, active compounds read low 0.987 | S. cerevisiae deletion strains, locus YPL051W, strain arl3, active compounds read low 1.01 | S. cerevisiae deletion strains, locus YPL055C, strain LGE1, active compounds read low 0.993 | S. cerevisiae deletion strains, locus YPL078C, strain atp4, active compounds read low 1.01 | S. cerevisiae deletion strains, locus YPL106C, strain sse1, active compounds read low 1.03 | S. cerevisiae deletion strains, locus YPL240C, strain hsp82, active compounds read low 0.987 | S. cerevisiae deletion strains, locus YPL241C, strain CIN2, active compounds read low 0.996 | S. cerevisiae deletion strains, locus YPL256C, strain CLN2, active compounds read low 1.05 | S. cerevisiae deletion strains, locus YPR119W, strain clb2, active compounds read low 0.977 | S. cerevisiae deletion strains, locus YPR141C, strain kar3, active compounds read low 0.979 | S. cerevisiae deletion strains, locus YPR167C, strain met16, active compounds read low 0.98 | S. cerevisiae deletion strains, strain wtn01, active compounds read low 0.967 | S. cerevisiae strains, strain wild type, active compounds read low 0.983
active: S. cerevisiae deletion strains, locus YLR268W, strain sec22, active compounds read low 0.871 | S. cerevisiae deletion strains, locus YNL307C, strain MCK1, active compounds read low 0.797 | S. cerevisiae deletion strains, locus YPR163C, strain tif3, active compounds read low 0.887
